Data taken from the antibiotic and cytotoxicity screens of Wong et al. (2023).
The campaign covered roughly 39,000 compounds. About 3,300 (8.5%) were called active. The list comes from a sample in which actives are over-represented; it also holds similar structures and randomly drawn compounds.

Each compound was assayed on HepG2 (assay: cytotoxicity call (relative viability < 0.9)). Conditions: 10 µM.

With `C[C@H](CO)N1C[C@H](C)[C@H](CN(C)Cc2ccc3c(c2)OCO3)Oc2ccc(NC(=O)C3CC3)cc2CC1=O` as the compound, how does the cytotoxicity call read?
Its cytotoxicity call is “inactive”.

How did the cytotoxicity call turn out when `Cc1ccc(S(=O)(=O)N(C)C[C@@H]2Oc3ccc(NC(=O)Nc4ccc(C(F)(F)F)cc4)cc3C(=O)N([C@H](C)CO)C[C@H]2C)cc1` was run?
Its cytotoxicity call is “inactive”.

For `C[C@@H]1CCCCO[C@@H](CN(C)C(=O)Nc2cccc3ccccc23)[C@H](C)CN([C@@H](C)CO)C(=O)c2cc(NC(=O)Nc3ccc(F)cc3)ccc2O1`, which cytotoxicity call is on record?
The cytotoxicity call was “inactive”.

For `C[C@@H]1CN([C@@H](C)CO)C(=O)Cc2cc(NS(=O)(=O)c3cn(C)cn3)ccc2O[C@H]1CN(C)S(=O)(=O)c1ccc(Cl)cc1`, which cytotoxicity call is on record?
Its cytotoxicity call is “inactive”.

With `COc1cccc(C#Cc2ccc3c(c2)O[C@@H](CN(C)C(=O)c2ccccn2)[C@@H](C)CN([C@@H](C)CO)S3(=O)=O)c1` as the compound, how does the cytotoxicity call read?
The cytotoxicity call was “inactive”.

For `COc1ccc(S(=O)(=O)Nc2ccc3c(c2)CC(=O)N([C@@H](C)CO)C[C@H](C)[C@@H](CN(C)Cc2ccc(Oc4ccccc4)cc2)O3)cc1`, which cytotoxicity call is on record?
The cytotoxicity call was “active”.

With `Cc1ccc(S(=O)(=O)Nc2ccc3c(c2)C(=O)N([C@@H](C)CO)C[C@@H](C)[C@@H](CN(C)Cc2ccccc2)OCCCC[C@H](C)O3)cc1` as the compound, how does the cytotoxicity call read?
Its cytotoxicity call is “inactive”.

Which cytotoxicity call does the source give for `C[C@@H]1CCCCO[C@H](CN(C)Cc2ccc3c(c2)OCO3)[C@H](C)CN([C@@H](C)CO)C(=O)c2cc(NC(=O)Nc3ccc(C(F)(F)F)cc3)ccc2O1` here?
The cytotoxicity call was “active”.

With `Cc1ccc(S(=O)(=O)N(C)C[C@H]2Oc3cc(C#Cc4ccccc4)ccc3S(=O)(=O)N([C@@H](C)CO)C[C@H]2C)cc1` as the compound, how does the cytotoxicity call read?
The cytotoxicity call was “inactive”.

`C[C@@H]1CCCCO[C@@H](CN(C)Cc2ccc(Cl)c(Cl)c2)[C@@H](C)CN([C@H](C)CO)C(=O)c2cc(NC(=O)Nc3ccc4c(c3)OCO4)ccc2O1` was tested. Which cytotoxicity call did it give?
The cytotoxicity call was “inactive”.

`C[C@H](CO)N1C[C@H](C)[C@@H](CN(C)S(=O)(=O)c2ccccc2)OCCCC[C@H](C)Oc2ccc(NC(=O)Nc3ccc(F)cc3)cc2C1=O` was tested. Which cytotoxicity call did it give?
The cytotoxicity call was “inactive”.

For `C[C@H]1CN([C@@H](C)CO)C(=O)c2cc(NC(=O)Nc3ccc(F)cc3)ccc2O[C@@H]1CN(C)C(=O)Nc1ccc(C(F)(F)F)cc1`, which cytotoxicity call is on record?
The cytotoxicity call was “inactive”.

How did the cytotoxicity call turn out when `C#CC1(O)CCC2C3CCC4=C(CCC(=O)C4)C3CCC21C` (stereo unspecified) was run?
The cytotoxicity call was “inactive”.

Which cytotoxicity call does the source give for `Cc1cc(O)c(C(=O)/C=C/N(C)C)c(=O)o1` here?
The cytotoxicity call was “inactive”.

How did the cytotoxicity call turn out when `O=C(C[C@H]1CC[C@@H]2[C@H](COC[C@H](O)CN2C(=O)Nc2cccc(F)c2)O1)NCc1ccccc1Cl` was run?
The cytotoxicity call was “inactive”.

Which cytotoxicity call does the source give for `CCCN(C)C[C@@H]1OCCCC[C@H](C)Oc2ccc(NC(=O)Nc3ccc(C(F)(F)F)cc3)cc2C(=O)N([C@H](C)CO)C[C@@H]1C` here?
Its cytotoxicity call is “active”.

With `O=C(C=Cc1ccc(O)cc1)c1ccc(O)cc1O` as the compound, how does the cytotoxicity call read?
Its cytotoxicity call is “inactive”.

Which cytotoxicity call does the source give for `COc1ccccc1CN(C)C[C@H]1OCc2ccccc2-c2c(n(C)c3ccccc23)C(=O)N([C@@H](C)CO)C[C@@H]1C` here?
The cytotoxicity call was “inactive”.

Which cytotoxicity call does the source give for `C[C@@H]1CN([C@@H](C)CO)C(=O)c2cc(NS(=O)(=O)c3ccc(Cl)cc3)ccc2O[C@@H](C)CCCCO[C@H]1CN(C)C(=O)CCC(F)(F)F` here?
Its cytotoxicity call is “inactive”.

Which cytotoxicity call does the source give for `COc1ccc(NC(=O)Nc2ccc3c(c2)CC(=O)N([C@H](C)CO)C[C@@H](C)[C@H](CN(C)Cc2ccc(Cl)c(Cl)c2)O3)cc1` here?
Its cytotoxicity call is “active”.

`COCC(=O)Nc1ccc2c(c1)OC[C@H](C)N(C(=O)Cc1cccnc1)C[C@H](C)[C@@H](OC)CN(C)C2=O` was tested. Which cytotoxicity call did it give?
Its cytotoxicity call is “inactive”.

`C[C@@H]1CN([C@H](C)CO)C(=O)c2cc(C#Cc3ccncc3)cnc2O[C@@H]1CN(C)S(=O)(=O)c1ccccc1F` was tested. Which cytotoxicity call did it give?
Its cytotoxicity call is “inactive”.

How did the cytotoxicity call turn out when `Cn1cc(CO)cn1` was run?
The cytotoxicity call was “inactive”.

`C[C@@H]1CN([C@@H](C)CO)C(=O)c2cc(NC(=O)Cc3cn(C)c4ccccc34)ccc2O[C@H]1CN(C)Cc1ccc(-c2ccccc2)cc1` was tested. Which cytotoxicity call did it give?
Its cytotoxicity call is “inactive”.

How did the cytotoxicity call turn out when `COc1ccc(S(=O)(=O)N(C)C[C@H]2Oc3ccc(NC(=O)Cc4ccccc4)cc3CC(=O)N([C@@H](C)CO)C[C@@H]2C)cc1` was run?
The cytotoxicity call was “inactive”.

Which cytotoxicity call does the source give for `C[C@H](CO)N1C[C@H](C)[C@@H](CN(C)S(=O)(=O)c2ccccc2)Oc2c(NS(=O)(=O)c3ccc(F)cc3)cccc2C1=O` here?
Its cytotoxicity call is “inactive”.

How did the cytotoxicity call turn out when `C[C@@H]1CCCCO[C@@H](CN(C)C(=O)c2ccncc2)[C@H](C)CN([C@H](C)CO)C(=O)c2cc(NS(=O)(=O)c3ccc(Cl)cc3)ccc2O1` was run?
Its cytotoxicity call is “inactive”.

With `COCC#Cc1ccc([C@H]2[C@@H](CO)N3C(=O)CN(C(=O)C4CCOCC4)C[C@H]23)cc1` as the compound, how does the cytotoxicity call read?
The cytotoxicity call was “inactive”.

Which cytotoxicity call does the source give for `COc1ccc([Si](C)(C)[C@H]2[C@H](CC(=O)N3Cc4ccccc4C[C@H]3CO)O[C@@]3(C(=O)N(Cc4cccc(N5C(=O)c6cccc7cccc5c67)c4)c4ccccc43)[C@@H]2C)cc1` here?
Its cytotoxicity call is “active”.

`C[C@H]1CN([C@@H](C)CO)S(=O)(=O)c2ccc(C#CC3(O)CCCC3)cc2O[C@@H]1CN(C)C(=O)Cc1ccccc1` was tested. Which cytotoxicity call did it give?
The cytotoxicity call was “inactive”.

How did the cytotoxicity call turn out when `Cc1ccc(S(=O)(=O)N(C)C[C@@H]2Oc3c(NC(=O)c4ccncc4)cccc3C(=O)N([C@H](C)CO)C[C@H]2C)cc1` was run?
The cytotoxicity call was “inactive”.

Which cytotoxicity call does the source give for `CC(C)(C)NC(=O)[C@@H]1CN(Cc2cccnc2)CCN1C[C@@H](O)C[C@@H](Cc1ccccc1)C(=O)N[C@@H]1c2ccccc2C[C@@H]1O` here?
The cytotoxicity call was “inactive”.

How did the cytotoxicity call turn out when `O=C1OC(CN2CCOCC2)CN1N=Cc1ccc([N+](=O)[O-])o1` (stereo unspecified) was run?
Its cytotoxicity call is “active”.

How did the cytotoxicity call turn out when `O=C(C[C@H]1C=C[C@@H](NC(=O)c2ccc(F)cc2)[C@@H](CO)O1)NCc1ccncn1` was run?
Its cytotoxicity call is “inactive”.

Which cytotoxicity call does the source give for `COc1ccc(S(=O)(=O)Nc2ccc3c(c2)C(=O)N([C@@H](C)CO)C[C@H](C)[C@@H](CN(C)C(=O)Nc2cccc4ccccc24)OCCCC[C@@H](C)O3)cc1` here?
The cytotoxicity call was “inactive”.

For `C[C@H](CO)N1C[C@H](C)[C@H](CN(C)Cc2ccc(-c3ccccc3)cc2)Oc2ccc(NC(=O)Cc3cn(C)c4ccccc34)cc2C1=O`, which cytotoxicity call is on record?
Its cytotoxicity call is “active”.

Which cytotoxicity call does the source give for `Cc1noc(C)c1NC(=O)N(C)C[C@H]1Oc2ccc(NC(=O)c3ccncc3)cc2C(=O)N([C@@H](C)CO)C[C@H]1C` here?
The cytotoxicity call was “inactive”.

With `C[C@@H]1CCCCO[C@H](CN(C)C(=O)Nc2ccc3c(c2)OCO3)[C@@H](C)CN([C@H](C)CO)C(=O)c2cc(NC(=O)c3ccccc3)ccc2O1` as the compound, how does the cytotoxicity call read?
Its cytotoxicity call is “inactive”.

For `COc1ccc(NC(=O)Nc2cccc3c2O[C@@H](CN(C)Cc2ccc(Oc4ccccc4)cc2)[C@H](C)CN([C@H](C)CO)C3=O)cc1`, which cytotoxicity call is on record?
The cytotoxicity call was “inactive”.

Which cytotoxicity call does the source give for `O=C(O)CCC(=O)N1CC(=O)Nc2ccccc21` here?
The cytotoxicity call was “inactive”.

With `COc1cc(-c2coc3cc(OC4OC(CO)C(O)C(O)C4O)c(OC)c(O)c3c2=O)cc(O)c1OC` (stereo unspecified) as the compound, how does the cytotoxicity call read?
Its cytotoxicity call is “active”.

How did the cytotoxicity call turn out when `CC(C)C[C@H](NP(=O)(O)O[C@H]1O[C@@H](C)[C@@H](O)[C@@H](O)[C@@H]1O)C(=O)N[C@H](Cc1c[nH]c2ccccc12)C(=O)O` was run?
The cytotoxicity call was “inactive”.

How did the cytotoxicity call turn out when `C=CCN1C(=O)[C@]2(O[C@H](CCO)[C@@H]([Si](C)(C)c3ccc(OC)cc3)[C@@H]2C)c2cc(N3C(=O)c4cccc5cccc3c45)ccc21` was run?
The cytotoxicity call was “active”.

`Cc1ccc(-c2csc(-c3ccc(CN)cc3)n2)cc1` was tested. Which cytotoxicity call did it give?
The cytotoxicity call was “inactive”.

`C[C@@H]1CN([C@@H](C)CO)C(=O)Cc2cc(NS(=O)(=O)c3ccccc3)ccc2O[C@@H]1CN(C)S(=O)(=O)c1ccc(F)cc1` was tested. Which cytotoxicity call did it give?
Its cytotoxicity call is “inactive”.

Which cytotoxicity call does the source give for `O=C(C[C@H]1C=C[C@@H](NC(=O)c2ccc(F)cc2)[C@H](CO)O1)NCc1ccncn1` here?
The cytotoxicity call was “inactive”.

With `C[C@H](CO)N1C[C@H](C)[C@H](CN(C)C(=O)Nc2ccc3c(c2)OCO3)OCCCC[C@H](C)Oc2ccc(NS(=O)(=O)c3ccc(F)cc3)cc2C1=O` as the compound, how does the cytotoxicity call read?
The cytotoxicity call was “inactive”.

With `CCN1CCCC[C@@H]1C(=O)O` as the compound, how does the cytotoxicity call read?
The cytotoxicity call was “inactive”.

With `C[C@H]1CN([C@@H](C)CO)C(=O)c2cc(NC(=O)Cc3ccccc3)ccc2O[C@H]1CN(C)S(=O)(=O)c1cn(C)cn1` as the compound, how does the cytotoxicity call read?
Its cytotoxicity call is “inactive”.

How did the cytotoxicity call turn out when `C[C@H]1CN([C@@H](C)CO)C(=O)c2ccccc2-c2ccccc2CO[C@H]1CN(C)C(=O)Nc1cccc(C(F)(F)F)c1` was run?
Its cytotoxicity call is “inactive”.

Which cytotoxicity call does the source give for `C[C@@H]1CCCCO[C@H](CN(C)C(=O)Nc2ccc(F)cc2)[C@@H](C)CN([C@H](C)CO)C(=O)c2cc(NC(=O)c3ccncc3)ccc2O1` here?
The cytotoxicity call was “inactive”.

How did the cytotoxicity call turn out when `O=C(C[C@@H]1CC=CC[C@H](NC(=O)OCC2c3ccccc3-c3ccccc32)C(=O)O[C@@H](c2ccccc2)CNC1=O)N[C@@H](CO)Cc1ccccc1` was run?
Its cytotoxicity call is “inactive”.

For `C[C@H](CO)N1C[C@H](C)[C@H](CN(C)C(=O)NC2CCCCC2)Oc2c(NC(=O)Nc3ccc(C(F)(F)F)cc3)cccc2C1=O`, which cytotoxicity call is on record?
The cytotoxicity call was “active”.

Which cytotoxicity call does the source give for `CCS(=O)(=O)NCC[C@H]1CC[C@H](NC(=O)C2CCOCC2)[C@@H](CO)O1` here?
The cytotoxicity call was “inactive”.

Which cytotoxicity call does the source give for `O=C(OCC(O)CO)c1ccccc1Nc1ccnc2cc(Cl)ccc12` (stereo unspecified) here?
Its cytotoxicity call is “inactive”.

With `COc1cccc(S(=O)(=O)N(C)C[C@@H]2OCc3cnnn3CCCC(=O)N([C@@H](C)CO)C[C@@H]2C)c1` as the compound, how does the cytotoxicity call read?
Its cytotoxicity call is “inactive”.

Which cytotoxicity call does the source give for `O=C(C[C@H]1CC[C@@H]2[C@H](COC[C@@H](O)CN2C(=O)Nc2cccc(Cl)c2)O1)NCc1ccccc1F` here?
Its cytotoxicity call is “active”.

How did the cytotoxicity call turn out when `OCc1c[nH]c2ccccc12` was run?
Its cytotoxicity call is “active”.

With `CC(C)NC(=O)Nc1cccc2c1O[C@H](CN(C)Cc1ccc3c(c1)OCO3)[C@@H](C)CN([C@@H](C)CO)C2=O` as the compound, how does the cytotoxicity call read?
Its cytotoxicity call is “inactive”.

Which cytotoxicity call does the source give for `O=C(O)c1n[nH]c2c1C[C@H]1C[C@@H]21` here?
Its cytotoxicity call is “inactive”.

With `C[C@@H]1CN([C@@H](C)CO)C(=O)c2cccc(NC(=O)c3nc4ccccc4s3)c2O[C@H]1CN(C)C(=O)Nc1ccc(F)cc1` as the compound, how does the cytotoxicity call read?
Its cytotoxicity call is “inactive”.
